Screening data deposited in PubChem by National Center for Advancing Translational Sciences (NCATS).
Rows were chosen to be rich in hits. Some 9.2% of all compounds tested hit in one or more screens of this group.
ELG1 repair inh – qHTS screen for small molecules that inhibit ELG1-dependent DNA repair in human embryonic kidney (HEK293T) cells expressing luciferase-tagged ELG1 | HEK293T ELG1-luciferase reporter, luminescence, 16 h; DNA damage induced by 5-fluorouridine | Potency, µM (doses to about 46.1 µM), inactives show top-dose activity change, negative = inhibition, most hits filed as inhibitors | 2.3% of 330,000 active; further: on the % scale 0 is the no-effect control and ±100 the full control effect; nearly all actives have a fitted effect of over 55% in size
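HEK293T cells expressing luciferase-tagged ELG1 (2,000/well) received 5-Fluorouridine plus compound or DMSO for 16 hr at 37 °C. Luciferase was read by ONE-Glo luminescence after 30 min at room temperature.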
SMN2 splice enh – qHTS Assay for Enhancers of SMN2 Splice Variant Expression. HEK293 SMN2-luciferase splicing reporter, luminescence, 30-36 h. Potency, µM (series often up to 46.1 µM), without a hit: top-dose activity change, positive = activation, most hits filed as activators. 2.8% of 210,000 active; further: % of control where 0% means no effect; nearly all actives have a fitted effect of over 55% in size
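qHTS luciferase splicing reporter: luminescence rises when SMN2 exon 7 is included in transfected HEK293 cells. Compound exposure lasted 30-36 h at 37C, with 4.5 mM final sodium butyrate as control, followed by a ONE-Glo read.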
FLuc modulator – qHTS profiling assay for firefly luciferase inhibitor/activator using purifed enzyme and Km concentrations of substrates (counterscreen for miR-21 project). Potency, µM (top dose mostly 57.5 µM), for inactives: at the highest dose activity change, negative = inhibition, most hits filed as inhibitors. 6.9% of 360,000 active. purified FLuc, Km substrates, luminescence inhibition. AID 588342, 2011. Luciferin 4-monooxygenase (Photinus pyralis), P08659;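 further: plate controls were vehicle for no effect and reference inhibitor for full effect; nearly all actives have a fitted effect of over 55% in size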
Target sequence (P08659 whole entry, looked up): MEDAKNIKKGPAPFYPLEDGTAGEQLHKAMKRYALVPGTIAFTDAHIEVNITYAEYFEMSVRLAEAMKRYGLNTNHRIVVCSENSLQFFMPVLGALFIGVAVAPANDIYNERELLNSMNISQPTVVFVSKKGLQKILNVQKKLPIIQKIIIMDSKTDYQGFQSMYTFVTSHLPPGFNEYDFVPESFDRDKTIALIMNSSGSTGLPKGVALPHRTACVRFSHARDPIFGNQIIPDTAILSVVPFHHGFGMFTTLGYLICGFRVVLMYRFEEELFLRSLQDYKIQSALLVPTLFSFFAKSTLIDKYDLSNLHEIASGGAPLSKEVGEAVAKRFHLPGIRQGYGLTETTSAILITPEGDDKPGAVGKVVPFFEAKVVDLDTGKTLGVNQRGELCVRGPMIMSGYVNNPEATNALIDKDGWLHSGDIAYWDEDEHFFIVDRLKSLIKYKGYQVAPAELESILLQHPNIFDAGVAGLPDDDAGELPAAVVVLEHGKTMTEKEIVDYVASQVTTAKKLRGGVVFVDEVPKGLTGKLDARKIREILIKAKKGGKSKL
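Purified P. pyralis luciferase, 10 nM final, with Km-level 10 uM D-luciferin and 10 uM ATP in 50 mM Tris acetate pH 7.5, 10 mM Mg acetate, 0.01% Tween-20, 0.05% BSA; 6-point qHTS titration about 60 µM downward; luminescence read.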
ELG1 genotox – qHTS screen for small molecules that induce genotoxicity in human embryonic kidney (HEK293T) cells expressing luciferase-tagged ELG1; HEK293T ELG1-luciferase reporter, luminescence, 16 h; Potency, µM (titrated, usually from 46 µM), inactives show at the highest dose activity change, positive = activation, usual class: activators; 1.3% of 330,000 active; AID 504466, 2011; further: % of control where 0% means no effect; nearly all actives have a fitted effect of over 60% in size
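Genotoxicity was scored as increased ELG1-luciferase reporter signal, measured by ONE-Glo luminescence (30 min, room temperature). Compound or vehicle exposure of the HEK293T reporter cells lasted 16 hr at 37°C.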
Rab9 prom act – qHTS Assay for Rab9 Promoter Activators. Huh7 Rab9 promoter-luciferase reporter, luminescence, 24 h. Potency, µM (top dose mostly 9.22 µM), for the others: top-dose activation, negative = inhibition, usual class: activators. 2.8% of 320,000 active; further: % of control where 0% means no effect; nearly all actives have a fitted effect of over 60% in size
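Quantitative HTS format; Huh7 Rab9-luciferase reporter cells (1500/well) receive compound 2 h post-plating, incubate 24 h at 37 °C, then get luciferase reagent for 10 min before luminescence reading.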
NPC1 prom act – qHTS Assay for NPC1 Promoter Activators; 2.4% of 320,000 active; Potency, µM (doses to about 9.22 µM), without a hit: at the highest dose activation, most hits filed as activators; Huh7 NPC1 promoter luciferase reporter, 24 h; AID 485313, 2010; further: % of control where 0% means no effect; nearly all actives have a fitted effect of over 60% in size
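Luminescence read-out of NPC1 promoter-driven luciferase in stably transfected Huh7 cells; compounds delivered in DMSO and left 24 h at 37C, 5% CO2, qHTS titration format.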
The depositor's hits bear a star; [ ] = remark or other dose. The call rests on the fitted dose curve; in most records, active means well fitted curve in the direction sought with a large enough effect; inconclusive means small, poorly fitted or top-dose-only effect, or another doubt; inactive means no such curve, though single readings can be large; an effect the other way counts as inactive or inconclusive. Potency means the concentration at half of the fitted maximal effect.

Results for CCc1ccc(CNC(=O)c2ccc3c(c2)N=C(C)c2cc(C)ccc2S3)cc1 ?
SMN2 splice enh: 1%; FLuc modulator: -3%

Results for Cc1ccc(-n2c(O)c(/C=N/NC(=O)c3ccncc3)c(=O)[nH]c2=O)cc1C ?
ELG1 repair inh: 6%; SMN2 splice enh: inconclusive; FLuc modulator: 0%; ELG1 genotox: 4%; Rab9 prom act: -6%; NPC1 prom act: 0%

What do the screens show for `O=C(Nc1ccccc1)Oc1ccccc1`?
ELG1 repair inh: 21%; SMN2 splice enh: 25%; FLuc modulator: -11%; ELG1 genotox: 4%; Rab9 prom act: 1%; NPC1 prom act: -3%

Results for COc1cc(/C=C(/C)[N+](=O)[O-])ccc1OCc1ccccc1Cl ?
ELG1 repair inh: inconclusive; SMN2 splice enh: -103%; FLuc modulator: 13µM*; ELG1 genotox: -16%; Rab9 prom act: -52%; NPC1 prom act: -8%

Results for CCn1c(O)c(N=Nc2ccc(S(=O)(=O)N3CCOCC3)cc2)c(=O)n(CC)c1=S ?
ELG1 repair inh: inconclusive; FLuc modulator: 0%; ELG1 genotox: -7%; Rab9 prom act: 0%; NPC1 prom act: -1%

What do the screens show for `Clc1nc(Cl)nc(Nc2ccccc2Cl)n1`?
SMN2 splice enh: 6%

Results for O=S(=O)(NCCO)c1cc[c]([Sb])cc1 ?
SMN2 splice enh: -4%[9.22 µM]

Results for N#CC(C#N)=NNc1ccc([N+](=O)[O-])cc1 ?
ELG1 repair inh: -29%; FLuc modulator: 17µM*; ELG1 genotox: -11%; Rab9 prom act: -7%; NPC1 prom act: 0%

What do the screens show for `CN1C(=O)C(=Cc2ccc(N3CCCCCC3)cc2)C(=O)N(C)C1=O`?
ELG1 repair inh: inconclusive; FLuc modulator: 19µM*; ELG1 genotox: 0%; Rab9 prom act: 0%; NPC1 prom act: -3%

How did Cc1cc(NC(=O)c2noc3c2CCCCC3)no1 do in these assays?
ELG1 repair inh: inconclusive; SMN2 splice enh: inconclusive; FLuc modulator: 15µM*; ELG1 genotox: inconclusive; Rab9 prom act: inconclusive; NPC1 prom act: inconclusive

Results for COc1cc(CN=C(C)c2c(O)n(C3CCCCC3)c(=O)[nH]c2=O)cc(OC)c1 ?
ELG1 repair inh: inconclusive; FLuc modulator: 0%; ELG1 genotox: -9%; Rab9 prom act: -4%; NPC1 prom act: -3%

Results for C=C(C=O)CC1CC(O)[C@]2(C)OC3CC4OC5C[C@]6(C)O[C@]7(C)CCC8OC9C[C@]%10(C)OC%11C(C)=CC(=O)OC%11CC%10OC9C[C@@H](C)C8OC7CC6O[C@]5(C)CC5OC5C4OC3CC2O1 (some centres undefined) ?
ELG1 repair inh: 4.1µM*; FLuc modulator: 0%; ELG1 genotox: -17%; Rab9 prom act: -42%; NPC1 prom act: -39%

How did Cc1cc(N=Nc2ccccc2C)ccc1N do in these assays?
SMN2 splice enh: 14µM*

How did CC(C)OCCCNC(=O)c1c(N)n(CC2CCCO2)c2nc3ccccc3nc12 (centres undefined) do in these assays?
ELG1 repair inh: 9.2µM*; SMN2 splice enh: -14%; FLuc modulator: -2%; ELG1 genotox: -8%; Rab9 prom act: -7%; NPC1 prom act: -4%

How did NNCc1cccc(O)c1 do in these assays?
ELG1 repair inh: 0%; SMN2 splice enh: -1%; FLuc modulator: 2.7µM*; ELG1 genotox: 6%; Rab9 prom act: -1%; NPC1 prom act: -1%
